# PubChem BioAssay AID485341 (National Center for Advancing Translational Sciences (NCATS), 2010)
# Screen size: about 330,000 compounds; about 1,700 (0.52%) were called active. The list comes from a sample in which actives are over-represented; it also holds similar structures and randomly drawn compounds. Unmarked numbers belong to inactive results. Calls follow the shape of the dose curve; as a rule, active = well fitted inhibition curve with a large enough effect; inconclusive = small, poorly fitted or top-dose-only effect; inactive = no such curve, though single readings can be large or run the other way.
# Target: Beta-lactamase (Escherichia coli (strain K12)) (UniProt P00811)
# Sequence (P00811 whole entry, looked up): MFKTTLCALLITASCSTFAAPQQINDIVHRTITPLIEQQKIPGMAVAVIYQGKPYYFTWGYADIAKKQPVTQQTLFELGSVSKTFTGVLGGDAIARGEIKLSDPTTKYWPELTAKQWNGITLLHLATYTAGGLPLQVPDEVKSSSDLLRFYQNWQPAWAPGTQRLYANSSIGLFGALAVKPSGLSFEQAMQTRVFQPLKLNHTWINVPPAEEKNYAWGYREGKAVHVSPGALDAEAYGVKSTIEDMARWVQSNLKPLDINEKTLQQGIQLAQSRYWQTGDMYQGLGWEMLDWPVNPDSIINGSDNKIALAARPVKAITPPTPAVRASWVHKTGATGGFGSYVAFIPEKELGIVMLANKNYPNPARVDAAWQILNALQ
# Assay: qHTS Inhibitors of AmpC Beta-Lactamase (assay without detergent); also: nearly all actives have a fitted effect of over 20% in size
# Settings: AmpC nitrocefin hydrolysis, absorbance 480 nm, 0.0001% Triton; series mostly up to 57.1 µM; activity change, negative = inhibition: at the top concentration
# Description: NIH Molecular Libraries Probe Production Network [MLPCN] NIH Chemical Genomics Center [NCGC] Assay Provider: Professor Brian Shoichet, UCSF Assay Overview: This aggregation profiling approach exploits the sensitivity of aggregate formation to detergent. Inhibition of b-lactamase is measured in the presence and absence of 0.01% Triton X-100. This particular assay had the prescence of 0.01% Triton X-100. See Pubchem assay "Promiscuous and Specific Inhibitors of AmpC Beta-Lactamase (assay without detergent)" for related screen. Compounds that inhibit only in the absence of detergent are considered likely promiscuous aggregators. A screen of 1,030 compounds was performed in Brian Shoichet's lab in 96-well format. AmpC activity was measured by following the absorbance at 480 nm. Nitrocefin is a chromogenic substrate: while nitrocefin is yellow (lmax 390 nm), the product of its hydrolysis is red (lmax 486 nm, 17,000 M-1). AmpC beta lactamase was provided by Shoichet Lab, UCSF.
# Buffer: 20 mM phosphate buffer, pH 7.0 Triton X-100: No Detergent screen: 0.0001%, Detergent screen: 0.01%. Reagents/Controls: Buffer in columns 3 and 4 as negative control (no enzyme). 5.3 nM AmpC in columns 1, 2, 5-48. Titration of UCSF compound 9 control (from 10 mM, then 1:2) pin-transferred to column 2. Column 1 is neutral (100% activity). Assay Steps: Six uL of reagents were dispensed to 1536-well Greiner black clear bottom plates. Compounds and controls (23 nL) were transferred via Kalypsys PinTool. The plates were incubated for 15 min at room temperature, and then 2 uL of 800 uM solution of nitrocefin was added to start the reaction. The plates were immediately transferred to and read every 20 seconds for 4 min on ViewLux (Perkin-Elmer) High-throughput CCD imager using 480 nm absorbance protocol. During dispense, reagent bottles were kept submerged into 4 deg C water bath. Keywords: NIH Roadmap, MLSCN, MLI, MLSMR, qHTS, NCGC, AmpC Beta-Lactamase, Aggregation
# Potency is read from the fitted curve at half-maximal effect.
Structure (SMILES),"activity change, negative = inhibition [%]",Potency
Cc1oc2nc(SCC(=O)Nc3ccc(S(N)(=O)=O)cc3)nc(NC(=O)c3ccccc3)c2c1C,-28.2,
O=C(COC(=O)/C=C/c1cccs1)NC1CCCCC1,-10.1,
Cc1cc(Nc2cccc(F)c2)n2ncnc2n1,-4.37,
CCN(CC)S(=O)(=O)c1ccc2nc(COC(=O)c3n[nH]c4ccccc34)[nH]c2c1,,22.4 µM (active)
Cc1ccc(NC(=O)CCCNC(=O)c2ccc(Cl)cc2)cc1S(=O)(=O)N1CCCCC1,-9.32,
Cc1ccc(S(=O)(=O)N2CCCC2CO)cc1 (stereo not given),-11.5,
COc1cccc(/C=N/NC(=O)CNC(=O)c2ccc(S(=O)(=O)N3CCOCC3)cc2)c1OC,8.54,
O=C(Cc1ccccc1)NCC1OCCc2ccccc21 (stereo not given),-17.1,
C=CCN(CC=C)S(=O)(=O)c1ccc(C(=O)Nc2nc3c(s2)CCc2ccccc2-3)cc1,,8.91 µM (active)
O=C(NCC(c1ccco1)N1CCc2ccccc2C1)c1ccccc1Cl (stereo not given),-3.02,
Cc1ccccc1-c1nc(CS(=O)(=O)CC(=O)N2CCc3ccccc3C2)c(C)o1,,11.2 µM (active)
Cc1nn(CC(=O)NCC2CCCO2)c(=O)c2cc3ccccc3n12 (stereo not given),-8.11,
COc1cccc(/C=N/NC(=O)c2[nH]nc3c2CCc2ccccc2-3)c1O,,5.62 µM (active)
O=C(O)CCCN1C(=O)c2ccccc2Sc2ncccc21,-23.4,
Fc1cccc(Cc2noc(CN3CCN(c4cnccn4)CC3)n2)c1,49,
OCCNCCOc1ccc(Cl)c(Cl)c1,-15.5,
CSc1ccccc1NC(=O)c1cc(C2CC2)on1,-8.82,
C=C(C)Cn1c(N2CCN(CC)CC2)nc2c1c(=O)[nH]c(=O)n2C,-4.72,
CCCc1nc(SCC(=O)N2CCCC2)c2c(=O)n(C)c(=O)n(C)c2n1,49.1,
CCCCCn1c(SCCC(C)C)nc2c1c(=O)[nH]c(=O)n2C,-18.6,
Cc1ccc(-n2c(C)cc(C(=O)CSc3nnc4ccccn34)c2C)cc1,-0.189,
CCSc1nc2sc3c(c2c(=O)[nH]1)CC(C)(C)OC3,-19.1,
O=[N+]([O-])c1cc(Cl)cc(/C=N/NC(=S)Nc2cc(S(=O)(=O)N3CCOCC3)ccc2Cl)c1O,-46.8,
CCCCn1c(SCC(=O)N2CCCC2=O)nc2cc(S(N)(=O)=O)ccc21,6.34,
O=C(CSc1nnc2scc(-c3ccc(F)cc3)n12)NCc1ccco1,-21.6,

Structure (SMILES),"activity change, negative = inhibition [%]",Potency
C=CCNCCCCOc1ccccc1,0.575,
Cn1c(=O)c2c(SCC(=O)N3CCOCC3)nc(C3CC3)nc2n(C)c1=O,,10 µM (active)
CC(C)(C)OC(=O)C1=C(CO)CS[C@@H]2[C@H](NC(=O)Cc3ccccc3)C(=O)N12,-11.7,
COCCNC(=O)Cn1cc2c(n1)CCCCC2,0.855,
O=C1CCN(Cc2ccc([N+](=O)[O-])cc2)CCN1[C@H](CO)Cc1ccccc1,87.8,
CSc1ccccc1NC(=O)C(C)N1C(=O)c2ccccc2S1(=O)=O (stereo not given),-13.6,
CN(C)c1ccc(C(CNC(=O)c2ccc(F)cc2)c2c[nH]c3ccccc23)cc1 (stereo not given),,14.1 µM (active)
COc1ccccc1CNC(=O)C1CCCN(S(=O)(=O)c2cccc3cccnc23)C1 (stereo not given),,22.4 µM (active)
CCOC(=O)C1C(c2ccc(O)cc2)NC(=O)NC1(O)C(F)(F)F (stereo not given),1.51,
CCOC(=O)N1CCC(NC(=O)Cn2cc3c(n2)CCCCC3)CC1,,35.5 µM (active)
CCOC(=O)c1cccc(NC(=O)CN(c2ccc(C)cc2)S(=O)(=O)c2c(C)noc2C)c1,-8.36,
O=C1OC(NC(=O)c2ccccc2)C(N2CCOCC2)=C1Cl (stereo not given),-19.8,
Clc1ccccc1-c1cc(COc2ccc3ccccc3c2)no1,-19.5,
COc1ccc(CCNC(=O)C(=O)NCC2CCCN2S(=O)(=O)c2cccs2)cc1OC (stereo not given),,31.6 µM (active)
Cc1nc(SCC(=O)N2CC(=O)Nc3ccccc32)c2c(C)c(C)sc2n1,1.58,
Cn1c2c(c(=O)n(C)c1=O)C(c1cccc([N+](=O)[O-])c1)Nc1ccccc1O2 (stereo not given),-8.07,
CCOC(=O)N1CCN(C(=O)CSc2nc(C)nc3c2c(=O)n(C)c(=O)n3C)CC1,-9.25,
COC(=O)c1ccc(NC(=O)CSc2nnc(Cc3cccn3C)n2-c2ccc(F)cc2)cc1,144,
CSCC[C@H](NC(=O)N1CCn2c1nc1ccccc12)C(=O)NCc1ccc2c(c1)OCO2,85,
Cc1ccc(NS(=O)(=O)c2ccc(C(C)(C)C)cc2)cn1,-22.9,
Cc1csc(=O)n1CC(=O)OCC(=O)N(CC(C)C)c1c(N)n(Cc2ccccc2)c(=O)[nH]c1=O,-26.2,
Cn1cccc1Cc1nnc(SCC(=O)NCc2ccc3c(c2)OCO3)n1CCc1ccccc1,66.4,
CC(=NCc1ccco1)c1c(C(F)(F)F)[nH]n(-c2nc3ccccc3s2)c1=O,-14.9,
O=C(COc1ccc([N+](=O)[O-])cc1)Nc1cccc(C(=O)Nc2ccccc2C(=O)O)c1,0.212,
COC(=O)C1=C(Nc2ccc(OC)cc2)C=C(C)C(C(=O)OC)C1c1ccc(C)cc1 (stereo not given),7.69,
